Structures are written as SMILES.

For the first assay, the system named is Madurella mycetomatis MM55. In words: growth relative to untreated control; higher = less inhibition, active = 20 or less. The conditions noted are these: 25 µM. On the procedure: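 Hyphal fragments of M. mycetomatis MM55 or F. senegalensis CBS197.79 in RPMI 1640/MOPS were exposed to each MMV COVID Box or Global Health Priority Box compound at 100 or 25 µM for 7 days at 37 °C. Viability was read with MTS (490 nm, M. mycetomatis) or resazurin (600 nm, F. senegalensis), background-corrected with a medium-only control and expressed as % growth relative to the untreated growth control. Inhibition of more than 80% was taken as growth inhibition.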
With `CN(C)CCn1c(Nc2cc(Cl)cc(C(F)(F)F)c2)nc2cnc(NC3CCCC3)cc21`, the growth is 39.6% (inactive).
On the same count and under the same terms, the same measure for `CN1C2CCC1CC(C#N)C2` (stereo not given): 85.6% (inactive); for `CCOC(=O)CC(SP(=S)(OC)OC)C(=O)OCC` (stereo not given): 128% (inactive).
In the case of `CN1CCN(C(=O)O[C@H]2c3nccnc3C(=O)N2c2ccc(Cl)cn2)CC1`, the growth was 72.7% (inactive).
In the case of `Clc1cc(Cl)cc(Nc2nc3cnc(NC4CCCC4)cc3n2C2CCNC2)c1` (stereo not given), the growth is 7.86% (active).
With `CC(C)=CC1C(C(=O)OCN2C(=O)C3=C(CCCC3)C2=O)C1(C)C` (stereo not given), the growth is 85.9% (inactive).
In the case of `CCOCn1c(-c2ccc(Cl)cc2)c(C#N)c(Br)c1C(F)(F)F`, the growth is 30.1% (inactive).
With `ClC1=C(Cl)[C@@]2(Cl)[C@H]3C[C@@H](Cl)[C@H](Cl)[C@H]3[C@@]1(Cl)C2(Cl)Cl`, the growth is 104% (inactive).
For the compound `CC(C)(C)Nc1cc2c(cn1)nc(Nc1cc(Cl)cc(C(F)(F)F)c1)n2C1CCNC1` (stereo not given), the growth was 8.45% (active).
For the compound `C=C(C)[C@H]1Cc2c(ccc3c2O[C@@H]2COc4cc(OC)c(OC)cc4[C@@H]2C3=O)O1`, the growth is 7.57% (active).
Still for that read-out and setting: as for `CCN(Cc1ccc(Cl)nc1)/C(=C/[N+](=O)[O-])NC`, the figure is 86.9% (inactive); as for `N#Cc1nn(-c2c(Cl)cc(C(F)(F)F)cc2Cl)c(NCc2ccccn2)c1SC(F)F`, 47.2% (inactive); as for `Cc1cc(C2=NOC(c3cc(Cl)cc(Cl)c3)(C(F)(F)F)C2)ccc1C(=O)NCC(=O)NCC(F)(F)F` (stereo not given), 43.8% (inactive).
The same measure, in the same setting: as for `COc1ccc(Cc2nccc3cc(OC)c(OC)cc23)cc1OC`, the figure is 78% (inactive); as for `CC1(C)CNC(=NN=C(C=Cc2ccc(C(F)(F)F)cc2)C=Cc2ccc(C(F)(F)F)cc2)NC1`, 104% (inactive); as for `CC(C)Nc1cc2c(cn1)nc(Nc1cc(Cl)cc(C(F)(F)F)c1)n2C1CCNC1` (stereo not given), 7.15% (active).
Regarding `CC[C@@H]1CCC[C@H](O[C@H]2CC[C@H](N(C)C)[C@@H](C)O2)[C@@H](C)C(=O)C2=C[C@@H]3[C@@H](C=C(C)[C@@H]4C[C@@H](O[C@@H]5O[C@@H](C)[C@H](OC)[C@@H](OC)[C@H]5OC)C[C@@H]34)[C@@H]2CC(=O)O1.CC[C@@H]1CCC[C@H](O[C@H]2CC[C@H](N(C)C)[C@@H](C)O2)[C@@H](C)C(=O)C2=C[C@@H]3[C@@H](C=C[C@@H]4C[C@@H](O[C@@H]5O[C@@H](C)[C@H](OC)[C@@H](OC)[C@H]5OC)C[C@@H]34)[C@@H]2CC(=O)O1`, the growth was 133% (inactive).
With `CCOP(=S)(OCC)Oc1cc(C)nc(C(C)C)n1`, the growth is 108% (inactive).
In the case of `C[C@@H]1C[C@@H]([C@H](O)CC2CC(=O)NC(=O)C2)C(=O)[C@@H](C)C1`, the growth is 31.4% (inactive).
On to `CN(C)[C@@H]1C(=O)C(C(N)=O)=C(O)[C@@]2(O)C(O)=C3C(=O)c4c(O)cccc4[C@@](C)(O)[C@H]3C[C@@H]12`, for which the growth was 102% (inactive).

Staying with this assay, now noted: 100 µM.
Turning to `CN(C)CCn1c(Nc2cc(Cl)cc(C(F)(F)F)c2)nc2cnc(NC3CCCC3)cc21`, the growth is 124% (inactive).
On the same count and under the same terms, as for `CN1C2CCC1CC(C#N)C2` (stereo not given), the figure is 117% (inactive); as for `CCOC(=O)CC(SP(=S)(OC)OC)C(=O)OCC` (stereo not given), 131% (inactive); as for `CN1CCN(C(=O)O[C@H]2c3nccnc3C(=O)N2c2ccc(Cl)cn2)CC1`, 88.8% (inactive).
On to `Clc1cc(Cl)cc(Nc2nc3cnc(NC4CCCC4)cc3n2C2CCNC2)c1` (stereo not given), for which the growth is 6.79% (active).
For the compound `CC(C)=CC1C(C(=O)OCN2C(=O)C3=C(CCCC3)C2=O)C1(C)C` (stereo not given), the growth was 127% (inactive).
As for `CCOCn1c(-c2ccc(Cl)cc2)c(C#N)c(Br)c1C(F)(F)F`, the growth is 6.93% (active).
For `ClC1=C(Cl)[C@@]2(Cl)[C@H]3C[C@@H](Cl)[C@H](Cl)[C@H]3[C@@]1(Cl)C2(Cl)Cl`, the growth is 130% (inactive).
Same read-out and setting: the same measure for `CC(C)(C)Nc1cc2c(cn1)nc(Nc1cc(Cl)cc(C(F)(F)F)c1)n2C1CCNC1` (stereo not given): 7.09% (active); for `C=C(C)[C@H]1Cc2c(ccc3c2O[C@@H]2COc4cc(OC)c(OC)cc4[C@@H]2C3=O)O1`: 9.11% (active); for `CCN(Cc1ccc(Cl)nc1)/C(=C/[N+](=O)[O-])NC`: 132% (inactive).
Turning to `N#Cc1nn(-c2c(Cl)cc(C(F)(F)F)cc2Cl)c(NCc2ccccn2)c1SC(F)F`, the growth is 131% (inactive).
With `Cc1cc(C2=NOC(c3cc(Cl)cc(Cl)c3)(C(F)(F)F)C2)ccc1C(=O)NCC(=O)NCC(F)(F)F` (stereo not given), the growth was 9.07% (active).
Consider `COc1ccc(Cc2nccc3cc(OC)c(OC)cc23)cc1OC`, for which the growth was 83.4% (inactive).
Take `CC1(C)CNC(=NN=C(C=Cc2ccc(C(F)(F)F)cc2)C=Cc2ccc(C(F)(F)F)cc2)NC1`: the growth was 106% (inactive).
Regarding `CC(C)Nc1cc2c(cn1)nc(Nc1cc(Cl)cc(C(F)(F)F)c1)n2C1CCNC1` (stereo not given), the growth is 6.36% (active).
For the compound `CC[C@@H]1CCC[C@H](O[C@H]2CC[C@H](N(C)C)[C@@H](C)O2)[C@@H](C)C(=O)C2=C[C@@H]3[C@@H](C=C(C)[C@@H]4C[C@@H](O[C@@H]5O[C@@H](C)[C@H](OC)[C@@H](OC)[C@H]5OC)C[C@@H]34)[C@@H]2CC(=O)O1.CC[C@@H]1CCC[C@H](O[C@H]2CC[C@H](N(C)C)[C@@H](C)O2)[C@@H](C)C(=O)C2=C[C@@H]3[C@@H](C=C[C@@H]4C[C@@H](O[C@@H]5O[C@@H](C)[C@H](OC)[C@@H](OC)[C@H]5OC)C[C@@H]34)[C@@H]2CC(=O)O1`, the growth is 91.5% (inactive).
Regarding `CCOP(=S)(OCC)Oc1cc(C)nc(C(C)C)n1`, the growth was 135% (inactive).
On the same count and under the same terms, as for `C[C@@H]1C[C@@H]([C@H](O)CC2CC(=O)NC(=O)C2)C(=O)[C@@H](C)C1`, the figure is 3.56% (active); as for `CN(C)[C@@H]1C(=O)C(C(N)=O)=C(O)[C@@]2(O)C(O)=C3C(=O)c4c(O)cccc4[C@@](C)(O)[C@H]3C[C@@H]12`, 82.5% (inactive).

The values above are taken from the supplement of paper PMC11172423.
